Reference: paper PMC4336329 (PLoS ONE, 2015)
Screen size: about 310,000 compounds; about 14,000 (4.5%) showed an effect of 50% or more. The effect is printed as a negative number. Shown is part of a subset that was picked to be rich in strong results.

Molecular target: human ether-à-go-go-related gene (hERG) potassium channel (human, UniProt Q12809)
Test: primary screen, population patch clamp on CHO cells stably expressing hERG; higher = less effect of the substance
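Note: peak tail current of the secondary pulse compared with the same well before compound.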

Sequence of human ether-à-go-go-related gene (hERG) potassium channel (Q12809 whole entry, looked up): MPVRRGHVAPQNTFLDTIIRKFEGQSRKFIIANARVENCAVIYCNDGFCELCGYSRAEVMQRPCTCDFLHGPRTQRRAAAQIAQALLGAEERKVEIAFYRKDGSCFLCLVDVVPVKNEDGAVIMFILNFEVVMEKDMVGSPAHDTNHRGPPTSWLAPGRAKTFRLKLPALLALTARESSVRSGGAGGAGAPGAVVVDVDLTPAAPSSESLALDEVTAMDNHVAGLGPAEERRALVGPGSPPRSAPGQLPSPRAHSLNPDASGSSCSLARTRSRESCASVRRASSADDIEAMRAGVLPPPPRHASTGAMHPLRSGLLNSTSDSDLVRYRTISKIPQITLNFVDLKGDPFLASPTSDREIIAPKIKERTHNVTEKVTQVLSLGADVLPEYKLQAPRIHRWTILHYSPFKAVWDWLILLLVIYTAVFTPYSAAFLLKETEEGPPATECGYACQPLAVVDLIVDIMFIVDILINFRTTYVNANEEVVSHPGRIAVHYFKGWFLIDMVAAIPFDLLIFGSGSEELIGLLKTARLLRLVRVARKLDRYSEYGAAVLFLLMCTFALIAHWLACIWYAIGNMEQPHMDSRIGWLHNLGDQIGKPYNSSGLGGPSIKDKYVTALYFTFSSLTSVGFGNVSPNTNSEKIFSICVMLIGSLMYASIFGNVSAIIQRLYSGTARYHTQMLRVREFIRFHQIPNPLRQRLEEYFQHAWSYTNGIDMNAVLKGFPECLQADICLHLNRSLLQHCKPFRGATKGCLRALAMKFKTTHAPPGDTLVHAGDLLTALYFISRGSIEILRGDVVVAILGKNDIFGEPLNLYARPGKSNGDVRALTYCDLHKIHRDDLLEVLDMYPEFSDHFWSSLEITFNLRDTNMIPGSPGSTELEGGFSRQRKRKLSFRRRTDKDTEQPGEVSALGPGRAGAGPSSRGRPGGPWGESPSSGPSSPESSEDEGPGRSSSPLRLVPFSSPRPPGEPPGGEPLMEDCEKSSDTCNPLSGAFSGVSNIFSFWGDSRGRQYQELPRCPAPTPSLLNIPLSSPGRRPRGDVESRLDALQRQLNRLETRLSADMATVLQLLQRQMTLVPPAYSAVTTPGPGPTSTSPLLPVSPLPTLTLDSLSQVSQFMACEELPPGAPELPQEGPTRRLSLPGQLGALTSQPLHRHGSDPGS

Row | SMILES | hERG current change (%, negative = inhibition) at 10uM [%]
1 | COc1ccc(OCc2nnc(SCC(=O)Nc3cccc(C(C)=O)c3)o2)cc1 | 4.32
2 | CCCN1CCN(C(=S)Nc2ccc([N+](=O)[O-])cc2)CC1 | -52.1
3 | CC(=O)c1cccc(OCC(=O)N(C)CC(=O)Nc2ccc(F)cc2)c1 | -8.68
4 | N#CC[C@H](Cc1ccccc1)N1CC[C@@H](NC(=O)OCc2ccccc2)CCC1=O | -45.1
5 | CCOC(=O)/C(C#N)=C/c1cn(CCC(=O)O)nc1-c1ccc(F)cc1 | 4.24
6 | CCN(CC(=O)NCc1cccs1)C(=O)CCC(=O)c1ccc(F)cc1 | -49.7
7 | CCN(C(=O)COc1ccccc1)C1CCCCC1 | 7.42
8 | CC(CN1CCC(n2nccc2NC(=O)C2CCCC2)CC1)c1ccccc1 (stereo not drawn) | -24
9 | Cn1c(CCN2CCCCC2)nc2cc(NC(=O)COc3ccc(Cl)cc3)ccc21 | -84.8
10 | O=C1c2cccc3c(N4CCCCC4)ccc(c23)C(=O)N1c1cccc(O)c1 | 32.6
11 | CN(C)S(=O)(=O)c1ccc(N/C=C(\[N+](=O)[O-])S(=O)(=O)c2ccccc2)cc1 | 15.2
12 | Cc1cc2c(cc1S(=O)(=O)Nc1c(C)cccc1C)n(C)c(=O)c(=O)n2C | -0.831
13 | O=C(CN1CCCCC1)Nc1cccc(Oc2ccccc2)c1 | -50.7
14 | Cc1ccc(CN2C3CCCC2CC(NC(=S)NCc2ccccc2)C3)cc1 (stereo not drawn) | -72.4
15 | CC1=C(C(=O)OCc2ccccc2)C(c2cccc3ccccc23)NC(=O)N1CCCC(=O)O (stereo not drawn) | 20.8
16 | C=CCOc1ccccc1CN1CCC(CO)(CCOc2ccccc2)CC1 | -81.9
17 | CC(=O)NNC(=O)CSc1nnc(-c2ccccc2)c(-c2ccccc2)n1 | 19.4
18 | CC(C)(O)C#Cc1ccc(CN2CCN(Cc3ccccc3)C(CCO)C2)s1 (stereo not drawn) | 4.64
19 | CNS(=O)(=O)c1cccc2cccnc12 | 11.1
20 | CN(CC(=O)NC1CCN(Cc2ccccc2)CC1)S(=O)(=O)c1ccc(Br)s1 | -18
21 | O=C(COC(=O)c1ccccc1NCCO)Nc1cc(C(F)(F)F)ccc1N1CCOCC1 | -60.2
22 | CCOc1ccccc1C(c1c(O)nc(SC)[nH]c1=O)c1c(O)nc(SC)[nH]c1=O | 5.67
23 | COCCN1C=C2C(=O)C(C)(OC(=O)CCC(=O)OC)C(=O)C(Br)=C2C=C1c1ccc(OC)cc1 (stereo not drawn) | 7.96

Row | SMILES | hERG current change (%, negative = inhibition) at 10uM [%]
24 | CCOC(=O)CCc1c(C)nc(SCC(=O)O)c(C#N)c1C | -2.59
25 | Br.COC(=O)COc1ccc(C(=O)Cn2c(NCCCO)nc3ccccc32)cc1 | -2.45
26 | Cc1nn2c(=O)cc(CSc3ccccc3NC(=O)c3ccccc3F)nc2s1 | -3.29
27 | CCN(CC)CCn1c2c(c(SCC(=O)NCc3ccccc3)nc1=O)CCC2 | -38.7
28 | CC(=O)c1cccc(NC(=O)NCc2ccco2)c1 | -2.14
29 | CCCCN(C)C1CCN(C(=S)Nc2cccc(SC)c2)CC1 | -59.8
30 | Cc1ccc(O)c(C(CC(=O)N2CCCC2)c2ccccc2)c1 (stereo not drawn) | -18.9
31 | C/C(=N/NC(=O)CN1CCN(S(=O)(=O)c2ccc(Br)cc2)CC1)c1ccncc1 | -80.3
32 | O=C(c1cnc2n(c1=O)CCS2)N1CCN(c2ccccc2F)CC1 | -5.65
33 | Cc1ccc(C(=O)N/C(=C\c2cccs2)C(=O)N2CCN(C)CC2)cc1C | -70.6
34 | CCN1CCN(C(=O)CCc2nnc3ccc(N4CCN(c5cccc(OC)c5)CC4)nn23)CC1 | -5.55
35 | CC(C)CCOP(=O)(c1ccc(N(C)C)cc1)C(O)c1ccc(Cl)cc1Cl (stereo not drawn) | 0.259
36 | CC(C)C(NC(=O)CCNC(=O)c1ccccc1Cl)c1nc2ccccc2[nH]1 (stereo not drawn) | -9.36
37 | CCc1cccc(NC(=O)C2CCN(S(=O)(=O)c3ccc4c(c3)CC(C)N4C(C)=O)CC2)c1 (stereo not drawn) | 2.05
38 | O=C(NCc1ccco1)C(=O)c1cn(CC(=O)N2CCCCC2)c2ccccc12 | 19.3
39 | Cc1nc2cc(C(=O)OCC(=O)Nc3cccc(Cl)c3)ccc2n1-c1ccccc1 | -13.6
40 | O=C(Cn1nc(Cc2cccnc2)c2ccccc2c1=O)NCC1CCCO1 (stereo not drawn) | 9.7
41 | COc1ccccc1C(=O)NCC(=O)OCC(=O)c1cccc2ccccc12 | 4.06
42 | CN(c1ccccc1)S(=O)(=O)c1cccc(NC(=O)CSc2nnc(C3CC3)n2C)c1 | -30.9
43 | CCOC(=O)c1[nH]c2ccccc2c1N=C(C)N(CC)CC | -54.7
44 | COc1cccc(NC(=O)C2CCC2)c1 | 8.83
45 | CC1(OC(=O)CCc2ccccc2)C(=O)C=C2C=C(c3ccc(C#N)cc3)N(c3ccccc3)C=C2C1=O (stereo not drawn) | 14.3
